# According to the supplement of paper PMC6555819:
# Key:
# Experiment in all cases: PBM binding z-score (relative to random genomic background probes); higher = stronger binding; sequences stand for … in GC…GCGATTGACAGCGTAGAATGAAGG
# [1] = tested on: FXR:RXRa (NR concentration 270 nM, RXRa partner concentration 90 nM)
# How it was run: (§1)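 Random background probes are the reference for binding z-scores. These scores derive from regression-normalized fluorescence on custom Agilent 4×180K protein-binding microarrays incubated 1 h with ligand-free nuclear receptor dimers. Binding was detected with antibodies against each partner (one per run).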
# [2] = tested on: LXRa:RXRa (NR concentration 270 nM, RXRa partner concentration 90 nM)
# How it was run: as §1
# [3] = tested on: LXRa homodimer (NR concentration 270 nM)
# How it was run: as §1
# [4] = tested on: LXRb:RXRa (NR concentration 270 nM, RXRa partner concentration 90 nM)
# How it was run: as §1
# [5] = tested on: LXRb homodimer (NR concentration 270 nM)
# How it was run: as §1
# [6] = tested on: PPARa:RXRa (NR concentration 270 nM, RXRa partner concentration 90 nM)
# How it was run: as §1
# [7] = tested on: PPARg:RXRa (NR concentration 180 nM, RXRa partner concentration 90 nM)
# How it was run: as §1
# [8] = tested on: PPARg:RXRa 270nM:90nM, anti-RXR (NR concentration 270 nM, RXRa partner concentration 90 nM)
# How it was run: as §1
# [9] = tested on: PPARg:RXRa 30nM:10nM, anti-RXR (NR concentration 30 nM, RXRa partner concentration 10 nM)
# How it was run: as §1
# [10] = tested on: PPARg:RXRa 90nM:30nM, anti-RXR (NR concentration 90 nM, RXRa partner concentration 30 nM)
# How it was run: as §1
# [11] = tested on: PPARg:RXRa DBDmut IVT, anti-RXR (DBD mutation: RXRa K156A/R161A, NR concentration 270 nM, RXRa partner concentration 90 nM)
# How it was run: as §1
# [12] = tested on: PPARg:RXRa IVT, anti-PPARg (NR concentration 270 nM, RXRa partner concentration 90 nM)
# How it was run: as §1
# [13] = tested on: PPARg DBDmut:RXRa IVT, anti-PPARg (DBD mutation: PPARg1 K132A/R137A, NR concentration 270 nM, RXRa partner concentration 90 nM)
# How it was run: as §1
# [14] = tested on: PPARg DBDmut IVT, anti-PPARg (DBD mutation: PPARg1 K132A/R137A, NR concentration 270 nM)
# How it was run: as §1
# [15] = tested on: PPARg homodimer (NR concentration 180 nM)
# How it was run: as §1
# [16] = tested on: PXR:RXRa (NR concentration 270 nM, RXRa partner concentration 90 nM)
# How it was run: as §1
# [17] = tested on: PXR homodimer (NR concentration 270 nM)
# How it was run: as §1
# [18] = tested on: RARa:RXR (NR concentration 270 nM, RXRa partner concentration 90 nM)
# How it was run: as §1
# [19] = tested on: RARa homodimer (NR concentration 270 nM)
# How it was run: as §1
# [20] = tested on: RARb:RXRa (NR concentration 270 nM, RXRa partner concentration 90 nM)
# How it was run: as §1
Sequence,PBM binding z-score [1],PBM binding z-score [2],PBM binding z-score [3],PBM binding z-score [4],PBM binding z-score [5],PBM binding z-score [6],PBM binding z-score [7],PBM binding z-score [8],PBM binding z-score [9],PBM binding z-score [10],PBM binding z-score [11],PBM binding z-score [12],PBM binding z-score [13],PBM binding z-score [14],PBM binding z-score [15],PBM binding z-score [16],PBM binding z-score [17],PBM binding z-score [18],PBM binding z-score [19],PBM binding z-score [20]
GCGAGTGGGGCAAAGCAGGTTACCATAAGGTTGG,0.592,0.51,-0.115,0.552,-0.338,1.36,0.889,1.12,-0.171,0.35,3.82,2.88,-0.867,-0.658,0.436,0.562,-0.254,0.873,0.0402,1
TCATATAGGTAAATGGTGAAAGTCGGTGTGGTAA,0.818,1.03,0.217,0.846,-0.047,1.6,1.54,3.44,4.15,3.96,3.92,2.4,0.569,0.625,1.49,0.445,0.609,0.554,1.52,0.243
CTCGAAAGGTCCTGCTCAGGTGAGTATACCAAAC,0.485,0.0121,-0.23,0.151,-0.603,0.515,-0.342,0.119,-0.0279,-0.0509,-0.108,0.189,0.172,-0.54,-0.47,-0.11,-0.684,0.631,-0.103,1.06
CATACTAGGTCAAGAGGTCAAAGTCCGCTTCCCG,7.24,6.42,7.38,5.6,2.49,6.35,8.96,7.68,5.59,7.65,7.37,7.69,4.46,2.98,5.59,6.4,2.53,7.53,3.07,5.67
ACTAGCAGGCCAAGGGACACTCAAGATTAGTCCG,-0.455,-0.514,-0.423,-0.897,-0.655,-0.248,1.88,1.99,0.906,1.86,0.487,0.462,-1.43,-0.851,-0.118,-0.905,-0.667,-0.78,-0.11,1.05
TCGAGTAGGTTACCAATGCGGCATTCAGCTTTCT,0.106,0.532,-0.94,0.215,-0.704,0.883,0.206,1.1,1.23,1.24,3.59,2.67,-0.407,-1.16,-0.385,-0.209,-1.01,-0.26,-0.774,0.646
TAGGCTAGGTCATGCGGGCCAGTATAGTGTCGGC,3.97,2.69,0.422,1.26,0.000142,3.1,2.29,2.28,0.305,1.33,2.31,2.92,0.345,0.348,1.24,1.21,-0.485,2.05,0.442,3.84
CCTACTGGGCCAAAAGGGTCATTGATGCCGATAA,2.19,2.17,0.372,2.58,-0.642,3.78,3.54,4.35,1.7,3.87,4.13,3.9,-0.517,-1.13,2.18,3.16,0.631,3.57,-0.0364,2.74
AGTCAAAGTTCAGGACGCGGTAACGTAAAGCACG,3.88,3.44,1.09,1.68,0.0515,3.08,4.39,4.71,1.96,3.51,-0.435,1.23,-0.53,-0.304,1.62,2.37,0.876,2.21,0.353,4.19
AGTCAAAGTTCAGCTAGGTAACGTAAGATATGCT,3.9,3.86,1.68,1.91,0.177,3.34,4.61,4.73,2.11,4.07,0.153,2.1,0.968,0.836,1.67,3.01,1.8,2.29,1.19,4.37
CCTTACGGGTCAATGACAGGTTATAGCATTTGGA,6.33,4.45,1.11,3.68,0.333,5.07,3.44,3.62,1.13,2.5,2.52,2.91,0.126,0.222,4.22,3.44,0.512,4.2,0.757,3.97
CTAACAAGGTGAACAAGGTCGTTGATTACTATTC,1.46,1.2,0.00841,1.71,-0.084,2.7,1.75,1.73,0.38,1.18,4.02,3.71,0.498,0.744,0.877,2.67,1.4,2.21,0.514,2.27
AGTCAAAGTACAGGACGAGGTAACGTAAAGCACG,0.0471,-0.247,0.0589,-0.158,-0.441,-0.0272,0.99,0.138,0.254,0.0519,-0.428,0.795,0.576,0.384,0.381,-0.161,0.4,0.278,-0.0608,0.641
